Assay outcomes as filed in PubChem.
EBV LMP1 NFkB – EBV LMP1-driven NF-kappaB luciferase reporter inhibitors, primary screen, cell-based, luminescence, single point; actives 0.69% (n = 350,000); inhibition, % at 12.5 µM; LMP1-induced NF-kappaB luciferase reporter cells; in the data active means inhibition above about 41%; inconclusive means no clear call, values can overlap the other calls
Shn3 3UTR inh – reduction of Shn3 3'UTR firefly luciferase signal, primary screen, Schnurri-3 inhibitor project, cell-based, Clone20 osteoblasts, set 2; Clone20 osteoblast Shn3 3'UTR firefly luciferase, 24 h; inhibition, % at 12.5 µM; actives 0.52% (n = 360,000); AID 588674, 2011;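 active means mean inhibition of at least 75% with every replicate also reaching 75%; inconclusive means mean inhibition at least 75% but some replicate below; inactive means mean inhibition below 75%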
MITF TRPM1 inh – inhibitors of MITF-dependent TRPM1 promoter reporter, primary screen, cell-based, SK-MEL-5, single point, luciferase | inhibition, % at 12.5 µM | actives 0.83% (n = 330,000) | SK-MEL-5 TRPM1 promoter luciferase, 24 h;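 active means mean inhibition across replicates of 60% or more, whatever share of single replicates reaches that level; inconclusive means some that reach 60%, reason not given; inactive means mean inhibition across replicates below 60%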
EWS-Fli inh – EWS/Fli-driven NR0B1 reporter inhibitors, primary screen, A673 cells, NR0B1 luciferase, luminescence, MLPCN library; actives 0.67% (n = 350,000); inhibition, % at 12.6 µM; viability-normalised;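 active means mean inhibition of at least 50% after viability correction, with every replicate also passing that limit; inconclusive means mean reaches 50% but only one of two replicates passes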;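 further: firefly luciferase signal divided by Alamar Blue viability fluorescence both relative to DMSO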
LGR2 antag – inhibitors of bursicon-induced LGR2 CRE-luciferase signal, primary screen, cell-based, HEK293, CRE-luciferase reporter, bursicon stimulation | Drosophila bursicon receptor LGR2 (rickets) | inhibition, % at 9.99 µM | bursicon-stimulated, 4 h | actives 0.35% (n = 380,000);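 active means drop in luminescence signal, shown as inhibition above about 50% in the replicate tests, limit read from the data, passing the limit was not always enough; inconclusive means probably only some replicates passing the limit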;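 further: agonist challenge used bursicon conditioned medium at about half maximal strength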
PAX8 inh HTS – inhibitors of PAX8-driven TPO luciferase reporter, primary screen, RMG-I cells, single concentration; SteadyGlo, 24 h; inhibition, % at 12.6 µM; actives 1.2% (n = 360,000);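 active means mean replicate inhibition at least 60% with every replicate also reaching 60%; inconclusive means only one of the two criteria is met; inactive means mean below 60% and not all replicates reaching 60%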;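 further: luciferase light reporting Pax8 driven TPO promoter activity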
Hits are given with their value. Rows were chosen to be rich in hits. Some 2.2% of all compounds tested hit in one or more screens of this group.

Screening O=C(CC(c1ccc(F)cc1)c1ccco1)N1CCCC1 (configuration not stated) returned EBV LMP1 NFkB inactive, Shn3 3UTR inh inactive and MITF TRPM1 inh inactive.
For CC[n+]1c(/C=C/N(C)c2ccccc2)n(-c2ccccc2)c2ccc(-c3nc4ccccc4s3)cc21 the results were EBV LMP1 NFkB 51, Shn3 3UTR inh 98 and MITF TRPM1 inh 91.
For CC(C)(C)c1ccc(/C=C/C(=O)NC2=NCCS2)cc1 the results were EBV LMP1 NFkB inactive, Shn3 3UTR inh inactive and MITF TRPM1 inh inactive.
Screening COc1ccc(C2=NOC(COc3ccc4c(C)cc(=O)oc4c3)C2)c(OC)c1 (configuration not stated) returned Shn3 3UTR inh inactive, EWS-Fli inh 56.1 and PAX8 inh HTS inactive.
Screening O=C(c1ccccc1)N1CCN(C(=O)N2CCOCC2)CC1 returned EBV LMP1 NFkB inactive, Shn3 3UTR inh inactive, MITF TRPM1 inh inactive and PAX8 inh HTS inactive.
For CC(=O)n1cc(N(C(=O)CCl)c2ccccc2)c2ccccc21 the results were EBV LMP1 NFkB inactive, MITF TRPM1 inh 66, EWS-Fli inh inactive, LGR2 antag inactive and PAX8 inh HTS 109.
Screening CCC(=O)N[C@@H]1C=C[C@H](CC(=O)NCc2cc(F)cc(F)c2)O[C@@H]1CO returned EWS-Fli inh inactive, LGR2 antag inactive and PAX8 inh HTS inactive.
Screening CC(=O)c1c(C)n([O-])c2cc(F)c(F)cc2[n+]1=O returned EBV LMP1 NFkB inactive, Shn3 3UTR inh inactive, MITF TRPM1 inh inactive, EWS-Fli inh 63, LGR2 antag inactive and PAX8 inh HTS inactive.
For O=C(C[C@@H]1CC[C@@H]2[C@H](COC[C@@H](O)CN2C(=O)Nc2ccc(Cl)c(Cl)c2)O1)NCc1ccc(Cl)c(Cl)c1 the results were EWS-Fli inh inactive, LGR2 antag inactive and PAX8 inh HTS 74.
For COc1ccc(C(=O)Nc2ccc(N3CCN(C(=O)c4ccccc4C)CC3)cc2)cc1 the results were EBV LMP1 NFkB 51, Shn3 3UTR inh inactive, MITF TRPM1 inh inactive, EWS-Fli inh inactive, LGR2 antag inactive and PAX8 inh HTS inactive.
Screening COCC(=O)N(C)C[C@@H]1Oc2ncc(C#CC3(O)CCCC3)cc2C(=O)N([C@@H](C)CO)C[C@H]1C returned EWS-Fli inh inactive and LGR2 antag inactive.
`Cc1ccc(O)c(CNCCNCc2cc(C)ccc2O)c1` gave EBV LMP1 NFkB inactive, Shn3 3UTR inh inactive, MITF TRPM1 inh inactive, EWS-Fli inh inactive, LGR2 antag inactive and PAX8 inh HTS inactive.
For CCCCOc1ccc(N=Cc2cccs2)cc1 the results were EBV LMP1 NFkB inactive, Shn3 3UTR inh inactive, MITF TRPM1 inh inactive, EWS-Fli inh inactive, LGR2 antag inactive and PAX8 inh HTS inactive.
For Cc1nnc(Sc2cc(NCCCO)c([N+](=O)[O-])c3nonc23)s1 the results were EBV LMP1 NFkB inactive, Shn3 3UTR inh inactive, MITF TRPM1 inh 75, EWS-Fli inh inactive, LGR2 antag inactive and PAX8 inh HTS 75.
COc1ccccc1-c1cc(C(F)(F)F)nc(N2CCCCC2)n1 was read as EBV LMP1 NFkB inactive, Shn3 3UTR inh inactive, MITF TRPM1 inh inactive and LGR2 antag inactive.
C[C@H]1CCCCO[C@@H](CN(C)Cc2ccc(C(F)(F)F)cc2)[C@@H](C)CN([C@@H](C)CO)C(=O)c2cc(NC(=O)Cc3ccccc3)ccc2O1 was read as EWS-Fli inh inactive, LGR2 antag inactive and PAX8 inh HTS 82.
Screening O=C(Nc1cccc(Cl)c1)N1C[C@H]2[C@@H](c3ccccc31)[C@H](CO)N2Cc1ccncc1 returned EWS-Fli inh inactive, LGR2 antag inactive and PAX8 inh HTS inactive.
For C[C@@H](NCCCn1cnc2c(OCc3ccccc3)ncnc21)c1cccc2ccccc12 the results were EBV LMP1 NFkB inactive, Shn3 3UTR inh inactive, MITF TRPM1 inh 69, EWS-Fli inh inactive, LGR2 antag inactive and PAX8 inh HTS inactive.
For Cc1cc(C2=NNC(=NC3CCCCC3)SC2)c(C)n1-c1c(C)n(C)n(-c2ccccc2)c1=O the results were EBV LMP1 NFkB inactive, Shn3 3UTR inh inactive, MITF TRPM1 inh inactive, EWS-Fli inh inactive and PAX8 inh HTS inactive.
C[C@@H]1CN([C@H](C)CO)C(=O)c2cc(NC(=O)Nc3ccc4c(c3)OCO4)ccc2O[C@@H](C)CCCCO[C@H]1CN(C)Cc1ccc(C(F)(F)F)cc1 was read as EWS-Fli inh 66, LGR2 antag inactive and PAX8 inh HTS 85.
`CCCNc1nc2c(c(=O)n(C)c(=O)n2C)n1CCc1ccccc1` gave EBV LMP1 NFkB inactive, Shn3 3UTR inh inactive and MITF TRPM1 inh inactive.
Screening O=C(c1ccc(F)cc1)N1CC(=O)N2[C@H](CO)[C@H](c3ccc(C#Cc4ccc(F)cc4)cc3)[C@H]2C1 returned EWS-Fli inh inactive, LGR2 antag inactive and PAX8 inh HTS inactive.
`CC1CCCN(C(=O)COC(=O)c2n[nH]c3ccccc23)C1` (configuration not stated) gave EBV LMP1 NFkB 60.9, Shn3 3UTR inh inactive and MITF TRPM1 inh inactive.
Screening COc1ccc2c(c1)C(C)=CC(C)(C)N2S(=O)(=O)c1ccc(NC(C)=O)cc1 returned EBV LMP1 NFkB inactive, Shn3 3UTR inh inactive, MITF TRPM1 inh inactive, EWS-Fli inh inactive, LGR2 antag inactive and PAX8 inh HTS 64.
CCOC(=O)C1=C(C)N(C)C(=O)NC1c1c(OC)ccc2ccccc12 (configuration not stated) was read as EBV LMP1 NFkB inactive, Shn3 3UTR inh inactive, MITF TRPM1 inh inactive, EWS-Fli inh inactive, LGR2 antag inactive and PAX8 inh HTS inactive.
For COc1ccccc1-c1ccc2c(c1)[C@H]1[C@H](CCN1S(=O)(=O)c1ccccc1OC)[C@@H](CO)N2 the results were EWS-Fli inh inactive, LGR2 antag inactive and PAX8 inh HTS 65.
O=Cc1[nH]c2ccccc2c1N(C(=O)CCl)c1ccc([N+](=O)[O-])cc1 was read as EBV LMP1 NFkB inactive, MITF TRPM1 inh inactive, EWS-Fli inh inactive, LGR2 antag inconclusive and PAX8 inh HTS 90.
`COc1cc(OC)cc(-c2c(C#Cc3ccsc3)c3cc(-c4cnc(OC)nc4)ccc3n2C)c1` gave EBV LMP1 NFkB inactive, Shn3 3UTR inh inactive, MITF TRPM1 inh inactive, EWS-Fli inh inactive, LGR2 antag inactive and PAX8 inh HTS inactive.
Screening O=C(CCl)N=c1sccn1Cc1ccc(Cl)cc1Cl returned EBV LMP1 NFkB inactive, Shn3 3UTR inh inactive, MITF TRPM1 inh inactive, EWS-Fli inh inactive and PAX8 inh HTS 111.
For CCCOc1cc(N)ccc1C(=O)OCCN(CC)CC the results were EBV LMP1 NFkB inactive, Shn3 3UTR inh inactive, MITF TRPM1 inh inactive, EWS-Fli inh inactive, LGR2 antag inactive and PAX8 inh HTS inactive.
